Test results taken from PubChem BioAssay.
Activity calls are given as the source filed them.

What was measured:
[1] = optical density shifts of acrAB sulA E. coli – strain DRC41, OD650, 48 h, E. coli filamentation inducer project, primary screen (AID 1152); settings: higher = more signal, called active from +8 up or from −8 down;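 further: E. coli MC1000 strain DRC41 lacking acrAB efflux pump and sulA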
[2] = probe aLefty1 binding on compound microarray – biochemical, small-molecule microarray, 635/667 nm fluorescence, primary screen (AID 1153); settings: higher = more signal;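 further: score merges spot fluorescence with signal-to-noise ratio from the scanned slide images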
[3] = plasmodial surface anion channel blockers, osmotic lysis – cell-based, P. falciparum Indochina, OD700, 1 h, primary screen (AID 1154); settings: P. falciparum Indochina infected RBC osmotic lysis, higher = more signal, called active from +8 up or from −8 down
[4] = plasmodial surface anion channel blockers, osmotic lysis – cell-based, P. falciparum Indochina, OD700, 2 h, primary screen (AID 1155);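 further: lysis reports solute entry through the parasite surface anion channel PSAC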; settings: P. falciparum Indochina infected erythrocytes, higher = more signal, called active from +8 up or from −8 down
[5] = changes in parasitized red cell lysis, either direction – P. falciparum Indochina, OD700, 3 h, PSAC antagonist project, primary screen (AID 1156); settings: P. falciparum-infected erythrocytes, osmotic lysis, higher = more signal, called active from +8 up or from −8 down
[6] = plasmodial surface anion channel blockers, osmotic lysis – cell-based, P. falciparum Indochina, OD700, 18 h, primary screen (AID 1157); settings: P. falciparum Indochina infected erythrocytes, osmotic lysis OD700, 18 h; higher = more signal, called active from +8 up or from −8 down
[7] = S6 kinase pathway phospho-S6 level changes – cell-based, A549, cytoblot, luminescence, serum-stimulated, primary screen (AID 1158); settings: 5 h, higher = more signal;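 further: serum-stimulated A549 lung adenocarcinoma cells; signal is phosphorylated S6 detected by cytoblot immunostaining with HRP secondary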
[8] = target: NADPH oxidase 2 (Homo sapiens) (UniProt P04839); test: compounds shifting NOX2 Amplex Red fluorescence – cell-based, HEK293-NOX2, PMA-stimulated, NOX inhibitor project, primary screen (AID 1159); settings: 45 min, higher = more signal, called active from +8 up or from −8 down; further: test concentration not given here
NADPH oxidase 2 (Homo sapiens), sequence (P04839 whole entry, looked up): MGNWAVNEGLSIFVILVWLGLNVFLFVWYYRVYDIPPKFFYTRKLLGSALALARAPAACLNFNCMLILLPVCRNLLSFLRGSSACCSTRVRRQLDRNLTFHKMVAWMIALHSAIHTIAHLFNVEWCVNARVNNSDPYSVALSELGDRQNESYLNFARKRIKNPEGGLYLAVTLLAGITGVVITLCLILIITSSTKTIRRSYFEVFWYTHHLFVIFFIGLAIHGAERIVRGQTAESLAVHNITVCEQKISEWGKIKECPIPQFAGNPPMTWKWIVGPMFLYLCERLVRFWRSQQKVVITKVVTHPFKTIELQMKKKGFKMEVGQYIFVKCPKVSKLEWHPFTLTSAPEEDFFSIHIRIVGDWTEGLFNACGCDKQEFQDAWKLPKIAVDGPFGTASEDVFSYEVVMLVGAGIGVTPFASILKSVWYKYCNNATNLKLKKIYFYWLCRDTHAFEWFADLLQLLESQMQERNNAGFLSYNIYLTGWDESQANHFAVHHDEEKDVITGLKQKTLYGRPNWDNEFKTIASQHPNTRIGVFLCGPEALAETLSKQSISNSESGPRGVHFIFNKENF

[9] = target: NADPH oxidase 4 (Homo sapiens) (UniProt Q9NPH5); test: compounds shifting NOX4 Amplex Red fluorescence – cell-based, HEK293-NOX4, tetracycline-induced, NOX inhibitor project, primary screen (AID 1160); settings: HEK293-NOX4, Amplex Red H2O2 fluorescence, 45 min; higher = more signal, called active from +8 up or from −8 down
NADPH oxidase 4 (Homo sapiens), sequence (Q9NPH5 whole entry, looked up): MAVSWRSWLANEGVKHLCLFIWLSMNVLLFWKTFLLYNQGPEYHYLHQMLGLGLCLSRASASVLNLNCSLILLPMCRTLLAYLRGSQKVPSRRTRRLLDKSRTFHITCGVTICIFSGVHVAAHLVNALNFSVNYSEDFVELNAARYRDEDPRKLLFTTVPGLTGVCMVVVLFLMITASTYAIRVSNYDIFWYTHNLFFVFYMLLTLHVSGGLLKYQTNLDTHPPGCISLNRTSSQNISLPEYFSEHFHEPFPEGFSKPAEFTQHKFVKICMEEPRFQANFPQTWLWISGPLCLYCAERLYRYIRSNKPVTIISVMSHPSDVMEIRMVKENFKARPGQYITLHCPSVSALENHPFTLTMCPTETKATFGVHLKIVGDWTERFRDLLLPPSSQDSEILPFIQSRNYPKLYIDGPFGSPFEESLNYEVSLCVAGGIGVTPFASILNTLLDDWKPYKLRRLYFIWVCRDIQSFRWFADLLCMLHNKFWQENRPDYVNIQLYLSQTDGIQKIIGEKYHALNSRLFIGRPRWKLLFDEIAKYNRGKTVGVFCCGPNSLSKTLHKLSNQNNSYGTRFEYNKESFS

[10] = target: NADPH oxidase 5 (Homo sapiens) (UniProt Q96PH1); test: compounds shifting NOX5 Amplex Red fluorescence – cell-based, HEK293-NOX5, NOX inhibitor project, primary screen (AID 1161); settings: HEK293-NOX5, ionomycin, 45 min, higher = more signal
NADPH oxidase 5 (Homo sapiens), sequence (Q96PH1 whole entry, looked up): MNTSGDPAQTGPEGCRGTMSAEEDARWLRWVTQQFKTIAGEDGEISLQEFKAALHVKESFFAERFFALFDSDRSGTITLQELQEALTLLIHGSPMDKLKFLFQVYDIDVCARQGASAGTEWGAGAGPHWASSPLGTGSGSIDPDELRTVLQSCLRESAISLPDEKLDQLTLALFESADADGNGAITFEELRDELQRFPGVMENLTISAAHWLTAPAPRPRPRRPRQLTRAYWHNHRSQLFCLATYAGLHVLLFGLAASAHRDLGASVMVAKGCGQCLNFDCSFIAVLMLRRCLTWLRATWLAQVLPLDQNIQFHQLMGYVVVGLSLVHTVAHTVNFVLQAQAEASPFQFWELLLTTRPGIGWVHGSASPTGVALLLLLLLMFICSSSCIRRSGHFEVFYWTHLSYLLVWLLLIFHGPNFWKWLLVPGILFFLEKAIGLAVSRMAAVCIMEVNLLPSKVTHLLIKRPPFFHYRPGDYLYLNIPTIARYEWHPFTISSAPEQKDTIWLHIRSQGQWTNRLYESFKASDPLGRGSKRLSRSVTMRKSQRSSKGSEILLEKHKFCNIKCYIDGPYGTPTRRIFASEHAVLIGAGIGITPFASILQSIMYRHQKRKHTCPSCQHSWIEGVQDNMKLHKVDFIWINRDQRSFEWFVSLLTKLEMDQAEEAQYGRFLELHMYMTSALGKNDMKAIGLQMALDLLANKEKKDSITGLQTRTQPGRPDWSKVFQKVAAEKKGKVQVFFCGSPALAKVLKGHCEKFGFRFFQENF

[11] = compound effects on lung adenocarcinoma cell viability – A549, calcein-AM fluorescence, 48 h, basal, profiling panel (AID 1162); settings: higher = more signal; further: test concentration not given here
[12] = compound effects on differentiated 3T3-L1 adipocyte viability – cell-based, 3T3-L1 adipocytes, calcein-AM fluorescence, 48 h, basal, profiling panel (AID 1163); settings: 3T3-L1 adipocytes viability, higher = more signal; further: test concentration not given here
[13] = compound effects on hepatocellular carcinoma cell viability – HepG2, calcein-AM fluorescence, 48 h, basal, profiling panel (AID 1164); settings: higher = more signal; further: test concentration not given here
[14] = compound effects on multiple myeloma cell viability – MM1S, calcein-AM fluorescence, 48 h, basal, profiling panel (AID 1165); settings: higher = more signal;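 further: viability of MM1S multiple myeloma cells under basal unstimulated conditions; test concentration not given here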
[15] = calcein-AM signal in unstimulated myeloma cells – cell-based, calcein-AM fluorescence, 48 h, PK04 Diversity Set, profiling panel (AID 1166); settings: RPMI8226 myeloma viability, higher = more signal;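 further: cells grown under basal conditions without added stimulus; test concentration not given here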
[16] = JC-1 mitochondrial signal, unstimulated HepG2 cells – cell-based, JC-1 fluorescence, 24 h, 100 nL compound, profiling panel (AID 1167); settings: HepG2 mitochondrial potential, higher = more signal; further: test concentration not given here
[17] = JC-1 mitochondrial signal, unstimulated adipocytes – cell-based, JC-1 fluorescence, 3T3-L1 adipocytes, 24 h, 100 nL compound, profiling panel (AID 1168); settings: JC-1 mitochondrial fluorescence, higher = more signal, called active from +8 up or from −8 down; further: test concentration not given here
[18] = JC-1 mitochondrial signal, unstimulated myeloma cells – cell-based, JC-1 fluorescence, RPMI8226, 24 h, 100 nL compound, profiling panel (AID 1169); settings: JC-1 mitochondrial potential fluorescence, higher = more signal; further: test concentration not given here
[19] = JC-1 mitochondrial signal, unstimulated MM1S myeloma – cell-based, JC-1 fluorescence, 24 h, 100 nL compound, profiling panel (AID 1170); settings: MM1S mitochondrial potential, higher = more signal; further: test concentration not given here
[20] = resazurin metabolic signal in A549 cells – cell-based, resazurin fluorescence, 24 h, PK04 Diversity Set, profiling panel (AID 1171); settings: A549 viability, higher = more signal, called active from +8 up or from −8 down; further: test concentration not given here

| Structure (SMILES) | z-score [1] | composite z-score [2] | z-score [3] | z-score [4] | z-score [5] | z-score [6] | z-score [7] | z-score [8] | z-score [9] | z-score [10] | z-score [11] | z-score [12] | z-score [13] | z-score [14] | z-score [15] | z-score [16] | z-score [17] | z-score [18] | z-score [19] | z-score [20] |
| --- | --- | --- | --- | --- | --- | --- | --- | --- | --- | --- | --- | --- | --- | --- | --- | --- | --- | --- | --- | --- |
| O=C1OCC=C[C@H]2OC34C=CCN(Cn5nnc6ccccc65)C(=O)[C@H]3N(CCCCCO)C(=O)[C@@H]4[C@@H]12 (stereo not given in full) | 0.911 (inactive) | -0.418 | 0.896 (inactive) | 0.212 (inactive) | 1.11 (inactive) | 0.383 (inactive) | -0.433 | 1.95 (inactive) | 0.223 (inactive) | 1.32 | -0.382 | 0.188 | -0.609 | 0.823 | 0.903 | -0.0737 | -0.135 (inactive) | 0.205 | 0.183 | -0.301 (inactive) |
| C=CCN1C(=O)[C@]2(O[C@H](CCO)[C@@H]([Si](C)(C)c3ccc(OC)cc3)[C@@H]2C)c2cc(N(C=O)c3ccccc3)ccc21 | 0.35 (inactive) | 0.0774 | 9.23 (active) | 3.66 (inactive) | -0.452 (inactive) | 2.29 (inactive) | 1.53 | 0.474 (inactive) | 0.446 (inactive) | 0.327 | -3.81 | 0.532 | -4.8 | -3.05 | -4.39 | -1.98 | -0.422 (inactive) | -0.993 | -2.23 | -5.28 (inactive) |
| O=C1NC(=O)C2C1C=CC(C(O)c1ccc(-c3ccccc3)s1)N2Nc1ccc(Cl)cc1Cl (stereo not given) | -2.23 (inactive) | -0.141 | 2.29 (inactive) | 1.58 (inactive) | -0.666 (inactive) | 1.07 (inactive) | -1.09 | 0.964 (inactive) | -3.15 (inactive) | -0.664 | -1.95 | -0.901 | -2.13 | -3.61 | -3.05 | -2.92 | -1.08 (inactive) | -0.983 | -0.247 | -1.65 (inactive) |
| C#CCN1[C@@H](Cc2ccc(O)cc2)C(=O)O[C@H](Cc2ccccc2)[C@@H]1/C=C/C1CC1 | -0.332 (inactive) | -0.196 | 2.45 (inactive) | 0.0937 (inactive) | -1.15 (inactive) | 0.0357 (inactive) | -0.663 | -0.759 (inactive) | -0.462 (inactive) | -1.54 | -2.82 | -0.145 | -3.44 | -3.22 | -3.96 | -3.57 | -0.0548 (inactive) | -1.23 | -0.744 | -1.01 (inactive) |
| CC[C@@H]1C=C(C(=O)O)[C@H](c2ccc(C)cc2)N1S(=O)(=O)c1ccc(C)cc1 | -0.557 (inactive) | 0.0582 | 1.08 (inactive) | 0.661 (inactive) | -0.245 (inactive) | 0.856 (inactive) | -0.362 | 0.587 (inactive) | -0.57 (inactive) | -1.24 | -0.795 | -0.235 | -0.997 | 0.0477 | 0.365 | 0.0562 | 0.348 (inactive) | 0.637 | -0.643 | 0.357 (inactive) |
| C[N+](C)(C)CCCC[C@@H]1NC(=O)[C@H]2C[C@@H](C(=O)NCCCCCCNC(=O)CS)[C@@H](c3ccc(O)cc3)N2C1=O | -0.265 (inactive) | -0.299 | 1.24 (inactive) | 0.193 (inactive) | 1.12 (inactive) | 0.0061 (inactive) | -0.409 | 0.518 (inactive) | 0.507 (inactive) | 0.936 | -0.293 | -0.267 | -0.838 | -0.414 | 0.498 | -1.66 | -0.564 (inactive) | 0.164 | -0.0762 | -0.657 (inactive) |
| CCCC[C@@H]1C[C@H]1[C@@H](NC(=O)c1cccnc1)c1ccc(Cl)cc1 | -3.66 (inactive) | -0.321 | 2.29 (inactive) | 1.51 (inactive) | 0.395 (inactive) | 1.03 (inactive) | 0.348 | -0.56 (inactive) | -1.3 (inactive) | 0.715 | -1.01 | -1.38 | -0.114 | -2.05 | -3.56 | 1.06 | -0.307 (inactive) | -0.249 | -1.62 | 1.56 (inactive) |
| [N-]=[N+]=Nc1ccccc1C[C@]1(C(=O)NCC(O)CO)N=C(c2ccc(OCCCO)cc2)O[C@H]1c1ccccc1 (stereo not given in full) | -0.2 (inactive) | 0.027 | 19.9 (active) | 3.78 (inactive) | 1.64 (inactive) | 1.18 (inactive) | -0.132 | 1.34 (inactive) | 0.567 (inactive) | -1.25 | -0.432 | -0.281 | -0.259 | -1.04 | -0.984 | -0.571 | -0.332 (inactive) | -0.514 | -0.283 | 0.381 (inactive) |
| COc1cc2c(cc1O)C=[N+](Cc1cc3c(cc1Br)OCO3)CC2 | -0.167 (inactive) | -0.237 | 3 (inactive) | 0.472 (inactive) | 2.26 (inactive) | 0.154 (inactive) | -0.273 | -3.59 (inactive) | -2.72 (inactive) | -3.37 | -0.103 | 0.626 | -0.958 | 0.343 | -0.109 | -0.375 | -0.935 (inactive) | 0.108 | -0.374 | -0.698 (inactive) |
